# Rows were chosen to be rich in hits. Some 2.8% of all compounds tested hit in one or more screens of this group.
# ATXN viability: reduces viability in counter-screen for ATXN expression inhibitors | AID 651635 | S2 cells (HEK-293 line with an ATXN2-luciferase reporter) viability, CellTiter-Fluor protease fluorescence, 24 h | 400,000 tested, 0.49% active | Potency, µM (doses to about 56.7 µM), usual class: cytotoxic; further: potency means the concentration at half of the fitted maximal effect; nearly all actives have a fitted effect of over 40% in size
# HepG2 tox-1: HepG2 cytotoxicity, counter-screen for TGF-b inhibitors | HepG2 CAGA-GFP viability, ATP luminescence, 18 h | Potency, µM (top dose mostly 46.1 µM), for the others: top-dose activity change, negative = cytotoxicity, hits mostly cytotoxic | 410,000 tested, 0.76% active; further: potency means the concentration at half of the fitted maximal effect
#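 CellTiter-Glo luminescence gave cytotoxicity after 18 hours at 37 degrees C. The cells were HepG2 CAGA-GFP in 1% FBS DMEM, stimulated with 500 pg/mL TGF-beta after compound addition. %Activity was normalised to no-cell wells (complete cell-killing) and DMSO (no toxicity), and curves were fitted and classified.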
# ATXN2 expr inh: inhibitors of ATXN2 expression | HEK-293 ATXN2-luciferase reporter, luminescence, 24 h | Potency, µM (titrated, usually from 57 µM), without a hit: at the top dose activity change, negative = inhibition, usual class: inhibitors | 360,000 tested, 0.72% active; further: potency means the concentration at half of the fitted maximal effect; on the % scale 0 is the no-effect control and ±100 the full control effect; nearly all actives have a fitted effect of over 55% in size
#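 qHTS (up to 57 uM final) was run with 24 h compound exposure of reporter cells at 37 °C. Each well was multiplexed: SteadyGlo luminescence measured ATXN2-luciferase expression after a fluorogenic Gly-Phe-AFC viability readout (25 uM final).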
# Six1-Eya2 blk: Six1/Eya2 interaction inhibition; AID 651725; AlphaScreen GST-Six1/His-Eya2 binding, biochemical; hits give low values; activity change, % (test concentration not listed); 360,000 tested, 0.56% active; Q15475+O00167; in the data active means activity change below about -65%; inconclusive means mostly about -30% to -63%; further: on the % scale 0 is the no-effect control and ±100 the full control effect
# Target sequence (O00167 whole entry, looked up): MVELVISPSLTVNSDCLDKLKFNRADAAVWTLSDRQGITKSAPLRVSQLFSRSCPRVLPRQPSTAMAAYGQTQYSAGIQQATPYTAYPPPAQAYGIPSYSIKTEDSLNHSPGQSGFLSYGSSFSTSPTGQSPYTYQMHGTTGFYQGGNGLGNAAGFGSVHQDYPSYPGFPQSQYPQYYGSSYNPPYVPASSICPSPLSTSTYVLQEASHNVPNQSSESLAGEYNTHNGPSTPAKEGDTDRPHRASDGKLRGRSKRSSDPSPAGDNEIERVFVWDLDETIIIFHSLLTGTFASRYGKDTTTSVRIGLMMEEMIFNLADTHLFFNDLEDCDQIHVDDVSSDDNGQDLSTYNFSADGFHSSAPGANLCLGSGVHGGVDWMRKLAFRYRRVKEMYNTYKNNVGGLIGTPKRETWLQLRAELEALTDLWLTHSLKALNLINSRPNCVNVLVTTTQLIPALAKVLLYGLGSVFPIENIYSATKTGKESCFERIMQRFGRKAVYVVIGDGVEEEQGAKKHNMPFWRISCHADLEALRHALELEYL
# Target sequence (Q15475 whole entry, looked up): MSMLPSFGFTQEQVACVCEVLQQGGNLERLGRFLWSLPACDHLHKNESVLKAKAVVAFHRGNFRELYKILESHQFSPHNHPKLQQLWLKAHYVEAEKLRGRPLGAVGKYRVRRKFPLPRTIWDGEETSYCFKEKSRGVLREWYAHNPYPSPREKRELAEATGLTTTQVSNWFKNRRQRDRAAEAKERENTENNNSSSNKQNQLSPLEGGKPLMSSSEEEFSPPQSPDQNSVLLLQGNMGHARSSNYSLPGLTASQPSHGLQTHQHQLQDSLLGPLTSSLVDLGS
#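 AlphaScreen luminescence read after one hour at 37 °C in darkness. Pin-transferred compounds met GST-Six1 and His-Eya2 protein (5X stock 250 nM/500 nM) plus glutathione donor and Ni-chelate acceptor beads (5X, 50 ug/mL).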
# CtBP-E1A inh: inhibitors of CtBP/E1A interaction; AlphaScreen GST-E1A/His-CtBP binding, 1536-well; hits give low values; activity change, % (no concentration beside the values); 340,000 tested, 0.49% active; AID 651724; in the data active means activity change below about -65%; inconclusive means mostly about -30% to -63%; further: on the % scale 0 is the no-effect control and ±100 the full control effect
#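 GST-E1A and His-tagged CtBP (125 nM each as 5X stock) were preincubated with pin-transferred compound for 2 h at 37 °C in the dark, then glutathione donor and nickel acceptor beads were added for 1 h before AlphaScreen reading.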
# TGFb inhibitor: inhibitors of TGF-b signaling | 410,000 tested, 1.2% active | AID 588855 | Potency, µM (highest dose often 46.1 µM), without a hit: top-dose activity, negative = inhibition, usual class: inhibitors | HepG2 CAGA-GFP TGF-b/SMAD3 reporter, GFP fluorescence, 18 h; TGF-beta stimulated, 500 pg/mL final; further: potency means the concentration at half of the fitted maximal effect; on the % scale 0 is the no-effect control and ±100 the full control effect; nearly all actives have a fitted effect of over 65% in size
#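 Per well, imaged GFP fluorescence of HEPG2 CAGA-GFP cells gives the signal; cells get compound, then TGF-beta (500 pg/mL final), 18 h at 37 degrees C; %Activity versus -TGF-beta and +DMSO controls.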
# TGFb confirm: TGF-b pathway inhibition, cherry-pick retest | shares compounds with TGFb inhibitor | HepG2 CAGA-GFP TGF-b reporter, GFP fluorescence, 18 h; cells stimulated with TGF-beta, 500 pg/mL | Potency, µM (highest dose often 46.1 µM), for the others: at the top dose activity, negative = inhibition, most hits filed as inhibitors | 1,600 tested, 63% active | AID 720534; further: potency means the concentration at half of the fitted maximal effect; on the % scale 0 is the no-effect control and ±100 the full control effect; nearly all actives have a fitted effect of over 65% in size
# HepG2 tox-2: HepG2 cytotoxicity, TGF-b inhibitor counterscreen. Potency, µM (highest dose often 46.1 µM), for the others: top-dose activity, negative = cytotoxicity, actives largely listed as inhibitors. 1,600 tested, 27% active. shares compounds with TGFb inhibitor. HepG2 CAGA-GFP viability, ATP luminescence, 18 h; cells stimulated with TGF-beta, 500 pg/mL; further: potency means the concentration at half of the fitted maximal effect; on the % scale 0 is the no-effect control and ±100 the full control effect; nearly all actives have a fitted effect of over 70% in size
# TGFb CCL64 inh: orthogonal confirmation of TGF-b inhibitors in CCL64 cells | Potency, µM (series often up to 46.1 µM), for inactives: top-dose activity, negative = inhibition, most hits filed as inhibitors | 1,600 tested, 41% active | shares compounds with TGFb inhibitor | AID 720536 | CCL64 CAGA-GFP reporter, TGF-b stimulated, GFP fluorescence, 18 h; further: potency means the concentration at half of the fitted maximal effect; nearly all actives have a fitted effect of over 65% in size
# COP TGFb inh: validation of TGF-b inhibitors in HepG2 COP promoter reporter | shares compounds with TGFb inhibitor | HepG2 COP-GFP TGF-b reporter, GFP fluorescence, 18 h; cells stimulated by added recombinant TGF-beta | Potency, µM (series often up to 46.1 µM), inactives show at the top dose activity, negative = inhibition, most hits filed as inhibitors | 1,600 tested, 3% active | AID 720537; further: potency means the concentration at half of the fitted maximal effect; nearly all actives have a fitted effect of over 70% in size
# * = called active by the depositor; i = inactive; ? = inconclusive; . = no result given. Unless noted, the call rests on the fitted dose curve; in most records, active means well fitted curve in the direction sought with a large enough effect; inconclusive means small, poorly fitted or top-dose-only effect, or another doubt; inactive means no such curve, though single readings can be large; an effect the other way counts as inactive or inconclusive.
SMILES,ATXN viability,HepG2 tox-1,ATXN2 expr inh,Six1-Eya2 blk,CtBP-E1A inh,TGFb inhibitor,TGFb confirm,HepG2 tox-2,TGFb CCL64 inh,COP TGFb inh
Cc1cc(Cl)c(S(=O)(=O)N2CCN(c3ccccn3)CC2)cc1OCC(=O)NC1CCCCC1,?,-22%,.,-8,3,10µM*,12µM*,?,-25%,16%
CCN(CC)CCNC(=O)C1CCN(c2nn3cc(-c4ccc(F)cc4)nc3s2)CC1,.,-86%,.,.,.,?,.,.,.,.
CCOC(=O)N1CCN(c2ncnc3scc(-c4ccccc4)c23)CC1,i,-22%,-23%,-7,-1,-16%,.,.,.,.
CN(C)CCCN(C(=O)CCOc1ccccc1)c1nc2ccc(F)cc2s1,?,-125%,.,3,.,3.5µM*,15µM*,?,8.2µM*,?
O=c1[nH]c2ccccc2cc1-c1nnn(-c2ccc(Cl)c(Cl)c2)n1,i,-17%,-1%,4,0,?,-3%,7%,7%,2%
Cn1c(NCC2CCCCC2)nc2cc(-c3ccsc3)sc2c1=O,i,-16%,-4%,5,-13,?,23µM*,?,?,23%
S=C(Nc1ccc(Br)cc1)NC1CCCCC1,i,-45%,51%,-1,0,10µM*,?,?,?,10%
COC(=O)c1sc(NC(=O)c2cc(-c3ccccc3)nc3ccccc23)c(C#N)c1C,?,-46%,?,-15,-16,5µM*,4.6µM*,?,3.3µM*,45%
COC(=O)C1=C(C)NC(C)=C([N+](=O)[O-])[C@H]1c1ccccc1C(F)(F)F,.,-7%,.,.,.,?,.,.,.,.
Clc1ccc2c(NCc3ccccn3)ccnc2c1,i,-30%,-29%,-12,-20,13µM*,2.1µM*,-26%,8.2µM*,-1%
O=C(N/N=C/c1ccc2c(c1)OCO2)c1cccs1,i,-27%,34%,1,-7,-1%,.,.,.,.
Cc1ccc(C(=O)Nc2cnn(-c3ccc(C(=O)NCc4nc(-c5ccccc5)n[nH]4)cc3)c2)c(C)c1,i,.,.,.,.,.,.,.,.,.
Cc1cc(/C=N/NC(N)=S)c(C)n1-c1ccc(Br)cc1,?,-20%,-18%,-17,0,13µM*,10µM*,?,?,34%
C#Cc1ccc(NC(=O)C2(C)CCN2C(=O)c2ccccc2CCc2ccccc2)cc1 (stereo not drawn),i,-27%,-22%,2,1,?,?,-13%,?,2%
Cc1cccc(/C=N/NC(=O)c2ccc(NC(=O)c3ccc(F)cc3)cc2)n1,?,1%,-16%,-25,-27,0%,.,.,.,.
CC(=O)Oc1ccc2ccccc2c1C(NC(=O)Cc1ccccc1)c1ccccc1 (stereo not drawn),?,-36%,?,-11,-19,10µM*,29µM*,?,?,65%
Fc1ccc(-c2nc(Nc3ccc(F)c(Cl)c3)nc3c2COc2ccccc2-3)cc1,i,-3%,-1%,.,.,-10%,.,.,.,.
COc1cccc(N2CC(NC(=O)c3ccc4c(c3)OCO4)CC2=O)c1 (stereo not drawn),.,0%,.,.,.,15%,.,.,.,.
O=C(Nc1ccc(F)cc1)Nc1csc2ccccc12,i,-27%,13%,11,0,14µM*,?,?,?,23%
CCC(=O)N1CCc2cc(Br)cc(S(=O)(=O)N3CCN(c4ccccc4OC)CC3)c21,i,4%,5%,.,.,2%,.,.,.,.
Cc1onc(-c2c(F)cccc2Cl)c1C(=O)c1ccccc1,i,31%,-32%,11,12,20%,.,.,.,.
Cc1c(C2(O)CCCCC2)[nH]c2cc(C(F)(F)F)ccc12,.,-90%,?,-1,-4,?,.,.,.,.
Cc1nn(CC(=O)N2c3ccccc3NC(=O)C2(C)C)c(C)c1[N+](=O)[O-],i,1%,.,22,.,?,.,.,.,.
O=C(c1cc(-c2ccccc2Cl)nc2ccc(Br)cc12)N1CCN(c2ccccn2)CC1,?,-27%,?,-5,8,?,-30%,?,?,11%
Cc1cc2nn(-c3ccc(Cl)cc3)nc2cc1N,.,-37%,.,13,.,0.79µM*,6.5µM*,2.6µM*,6%,40%
O=C(Cn1c(=O)n(-c2cccc(Cl)c2)c(=O)c2sc3ccccc3c21)N1CCCC1,?,-17%,-12%,.,.,-22%,.,.,.,.
COc1ccc(Nc2nc(-c3ccccc3)nc3ccccc23)cc1,?,-33%,-30%,16,23,?,?,-25%,?,5%
O=c1[nH]c2ccccc2nc1NCc1ccccc1,i,0%,24%,-3,-21,7%,.,.,.,.
CN(C)c1ccc(/C=N/N2CCN(Cc3ccccc3Cl)CC2)cc1,i,-4%,3%,-7,-14,2%,.,.,.,.
CCSCCc1nnc(NC(=O)Nc2cccc(C(F)(F)F)c2)s1,i,-35%,?,3,-1,4.5µM*,5.2µM*,?,7.3µM*,104%

# Screens: PubChem BioAssay, National Center for Advancing Translational Sciences (NCATS)
